An excerpt weighted towards active compounds, which were near 7.4% of everything screened.
ELG1 genotox = qHTS screen for small molecules that induce genotoxicity in human embryonic kidney (HEK293T) cells expressing luciferase-tagged ELG1; HEK293T ELG1-luciferase reporter, luminescence, 16 h; Potency, µM (titrated, usually from 46 µM), inactives show top-dose activity change, positive = activation, hits mostly activators; hit rate 1.3% among 330,000; AID 504466, 2011; note: % of control where 0% means no effect; nearly all actives have a fitted effect of over 60% in size
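Step 1: seed 2,000 HEK293T ELG1-luciferase cells per well. Step 2: add compound or DMSO, incubate 16 hr at 37 °C. Step 3: ONE-Glo, 30 min at room temperature, read luminescence.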
Rab9 prom act = qHTS Assay for Rab9 Promoter Activators | Huh7 Rab9 promoter-luciferase reporter, luminescence, 24 h | Potency, µM (top dose mostly 9.22 µM), for the others: at the highest dose activation, negative = inhibition, hits mostly activators | hit rate 2.8% among 320,000 | AID 485297, 2010; note: % of control where 0% means no effect; nearly all actives have a fitted effect of over 60% in size
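Luminescence read-out: Huh7 cells stably expressing Rab9-luciferase, treated 24 h with compound at 37 °C, then lysed with luciferase reagent for 10 min at ambient before reading.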
FLuc counter = qHTS profiling assay for firefly luciferase inhibitor/activator using purifed enzyme and Km concentrations of substrates (counterscreen for miR-21 project); AID 588342, 2011; Luciferin 4-monooxygenase (Photinus pyralis), P08659; Potency, µM (titrated, usually from 57.5 µM), inactives show at the highest dose activity change, negative = inhibition, usual class: inhibitors; hit rate 6.9% among 360,000; purified FLuc, Km substrates, luminescence inhibition;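 note: plate controls were vehicle for no effect and reference inhibitor for full effect; nearly all actives have a fitted effect of over 55% in size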
Target sequence (P08659 whole entry, looked up): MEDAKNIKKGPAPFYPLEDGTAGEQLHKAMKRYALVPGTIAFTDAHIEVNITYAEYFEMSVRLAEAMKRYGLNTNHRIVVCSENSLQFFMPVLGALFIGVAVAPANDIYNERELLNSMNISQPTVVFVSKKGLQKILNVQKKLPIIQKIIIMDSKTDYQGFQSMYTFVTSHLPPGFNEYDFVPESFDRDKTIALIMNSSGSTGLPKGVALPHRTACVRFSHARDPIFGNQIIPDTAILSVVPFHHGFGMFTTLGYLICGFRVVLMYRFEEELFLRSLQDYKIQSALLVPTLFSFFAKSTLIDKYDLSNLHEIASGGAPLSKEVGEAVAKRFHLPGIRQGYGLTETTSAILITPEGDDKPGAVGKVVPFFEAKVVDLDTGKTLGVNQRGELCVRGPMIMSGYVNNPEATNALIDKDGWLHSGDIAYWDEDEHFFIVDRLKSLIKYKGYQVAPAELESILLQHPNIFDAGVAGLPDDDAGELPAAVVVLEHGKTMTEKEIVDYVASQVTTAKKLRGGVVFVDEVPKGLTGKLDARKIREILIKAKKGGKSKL
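Purified P. pyralis luciferase (10nM final) with 10uM D-luciferin and 10uM ATP (Km levels) in 50mM Tris acetate pH 7.5, 10mM Mg acetate, 0.01% Tween-20, 0.05% BSA; qHTS 6-point titration, ~60 µM downward; luminescence read.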
NPC1 promoter act = qHTS Assay for NPC1 Promoter Activators | Huh7 NPC1 promoter luciferase reporter, 24 h | Potency, µM (series often up to 9.22 µM), inactives show top-dose activation, actives largely listed as activators | hit rate 2.4% among 320,000; note: % of control where 0% means no effect; nearly all actives have a fitted effect of over 60% in size
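Readout is luciferase luminescence, reflecting NPC1 promoter activation in stably transfected Huh7 cells after 24 h compound exposure at 37 °C in reduced-serum medium with 10% FBS.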
Luc counter = Counterscreen for Luciferase (Kinase-Glo TM) Inhibition; hit rate 0.28% among 200,000; Luciferin 4-monooxygenase (Photuris pensylvanica), Q27757; Kinase-Glo luciferase, ATP luminescence, 8 min; Potency, µM (doses to about 38.3 µM), for inactives: at the top dose activity change, negative = inhibition, usual class: inhibitors; note: % is set by controls: 0 for no effect and ±100 for the full control effect; nearly all actives have a fitted effect of over 60% in size
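Luminescence was the read-out, taken after 8-minute incubation at ambient temperature. Luciferase turned over luciferin with 10 uM ATP in imidazole pH 7.2 buffer containing KCl, MgCl2, Tween 20 and BSA.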
SMN2 splice enh = qHTS Assay for Enhancers of SMN2 Splice Variant Expression. Potency, µM (titrated, usually from 46.1 µM), for inactives: top-dose activity change, positive = activation, hits mostly activators. HEK293 SMN2-luciferase splicing reporter, luminescence, 30-36 h. AID 1458, 2008. hit rate 2.8% among 210,000; note: % of control where 0% means no effect; nearly all actives have a fitted effect of over 55% in size
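qHTS luciferase splicing reporter: luminescence rises when SMN2 exon 7 is included in transfected HEK293 cells. Compound exposure lasted 30-36 h at 37C, with 4.5 mM final sodium butyrate as control, followed by a ONE-Glo read.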
* = called active by the depositor. Calls come from the whole dose curve; as a rule, active = well fitted curve in the direction sought with a large enough effect; inconclusive = small, poorly fitted or top-dose-only effect, or another doubt; inactive = no such curve, though single readings can be large; an effect the other way counts as inactive or inconclusive. Potency is the fitted concentration of half-maximal effect.

For CCC(=O)C1CCCN(C(=O)CCc2nnc(-c3ccc4c(c3)OCO4)o2)C1 (stereo not drawn) the results were ELG1 genotox inconclusive, Rab9 prom act inconclusive, FLuc counter inconclusive and NPC1 promoter act 14%.
For O=C(CSc1nnc(NC(=O)c2ccco2)s1)Nc1ccccc1Cl the results were ELG1 genotox 2%, Rab9 prom act 4%, FLuc counter inconclusive and NPC1 promoter act 2%.
For COC(=O)c1ccc(-c2nc3cc(Cl)c(N)cc3s2)cc1 the results were ELG1 genotox inconclusive, Rab9 prom act 0.89µM*, FLuc counter 0.076µM*, NPC1 promoter act 0.71µM*, Luc counter inconclusive and SMN2 splice enh 1.4µM*.
Screening COc1ccc(C2CC(c3ccccc3)=NN2C(=O)c2cccs2)cc1 (stereo not drawn) returned ELG1 genotox 3%, Rab9 prom act inconclusive, FLuc counter 17µM* and NPC1 promoter act 21%.
For O=C(NCCc1ccccc1)C(=O)Nc1ccc2c(c1)OCCO2 the results were ELG1 genotox inconclusive, Rab9 prom act 26%, FLuc counter -6%, NPC1 promoter act 30%, Luc counter -3% and SMN2 splice enh 20%.
Screening CN(C)C(=S)SCCn1c(N)nc(N(C)C)nc1=O returned ELG1 genotox 1%, Rab9 prom act 0%, FLuc counter 0% and NPC1 promoter act -1%.
For Cc1c(N=C(N)/N=C(\N)Nc2ccc(Br)cc2)c(=O)n(-c2ccccc2)n1C the results were ELG1 genotox -3%, Rab9 prom act -5%, FLuc counter 1%, NPC1 promoter act -1%, Luc counter 2% and SMN2 splice enh -10%.
Screening Cc1nnc(NC(=O)c2ccncc2)s1 returned ELG1 genotox -1%, Rab9 prom act 8%, FLuc counter -12%, NPC1 promoter act -1%, Luc counter -1% and SMN2 splice enh -13%.
CCN=C1S/C(=C\c2cn(CC(=O)NCc3ccco3)c3ccccc23)C(=O)N1CC was read as ELG1 genotox inconclusive, Rab9 prom act -1%, FLuc counter -1% and NPC1 promoter act 0%.
`Cn1c(SCc2ccccn2)nnc1-c1cnccn1` gave ELG1 genotox 10%, Rab9 prom act inconclusive, FLuc counter -11%, NPC1 promoter act 13%, Luc counter -3% and SMN2 splice enh -2%.
`CCOc1ccc2nc(N3CCCCCC3)sc2c1` gave ELG1 genotox inconclusive, Rab9 prom act 1µM*, FLuc counter 1.1µM*, NPC1 promoter act 1.1µM*, Luc counter -4% and SMN2 splice enh 7.9µM*.
For COc1cccc(Cn2cc(C)cc(NC(=O)NCc3ccccc3)c2=O)c1 the results were ELG1 genotox 4%, Rab9 prom act 18%, FLuc counter 2.1µM* and NPC1 promoter act 15%.
COc1cc(CNc2ncn[nH]2)ccc1OCc1cccc(C)c1 was read as ELG1 genotox inconclusive, Rab9 prom act inconclusive, FLuc counter 19µM*, NPC1 promoter act inconclusive and Luc counter 2%.
COc1ccc(NCC(=O)Nc2cccc(C(F)(F)F)c2)cc1S(=O)(=O)N1CCOCC1 was read as ELG1 genotox -3%.
`COc1ccc(C(=O)CN2C(=O)c3ccccc3C2=O)cc1` gave ELG1 genotox 10%, Rab9 prom act 27%, FLuc counter 17µM* and NPC1 promoter act inconclusive.
Screening Cc1noc(NS(=O)(=O)c2ccc(N/C=C/C(=O)c3ccc(F)cc3)cc2)c1C returned ELG1 genotox -5%, Rab9 prom act 17%, FLuc counter 21µM*, NPC1 promoter act 5%, Luc counter 1% and SMN2 splice enh -27%.
O=C(Nc1ccccc1O)c1ccccc1O was read as ELG1 genotox -12%, Rab9 prom act 20%, FLuc counter 9.5µM*, NPC1 promoter act inconclusive, Luc counter -4% and SMN2 splice enh -3%.
For c1ccc(-c2noc(CC3CCCCC3)n2)cc1 the results were ELG1 genotox inconclusive, Rab9 prom act inconclusive, FLuc counter 9.5µM*, NPC1 promoter act 18%, Luc counter -3% and SMN2 splice enh 16%.
O=C(N/N=C/c1cccc([N+](=O)[O-])c1)c1ccc2c(c1)OCCO2 was read as ELG1 genotox inconclusive, Rab9 prom act 2.2µM*, FLuc counter 1.3µM*, NPC1 promoter act 3.5µM*, Luc counter -1% and SMN2 splice enh 22µM*.
`COc1cccc(/C=N/NC(=O)CNC(=O)COc2cccc(C)c2)c1O` gave ELG1 genotox 13%, Rab9 prom act -37%, FLuc counter -5% and NPC1 promoter act -42%.
`COC(=O)C1=C(O)/C(=C\c2ccc(CNC(=O)C(=O)Nc3ccc(C)c(C)c3)o2)N=C1C` gave ELG1 genotox 8%, Rab9 prom act -5%, FLuc counter inconclusive, NPC1 promoter act -1%, Luc counter -4% and SMN2 splice enh -15%.
Cn1cc(/C=C2\SC(=S)N(NC(=O)c3ccccc3Cl)C2=O)c2ccccc21 was read as ELG1 genotox 1%, Rab9 prom act 2%, FLuc counter 27µM*, NPC1 promoter act -1%, Luc counter -2% and SMN2 splice enh 1%.
`O=c1c2ccccc2cnn1-c1ccc(Cl)cc1` gave ELG1 genotox inconclusive, Rab9 prom act 1µM*, FLuc counter 5.4µM*, NPC1 promoter act 1.4µM*, Luc counter -10% and SMN2 splice enh 10µM*.
For Cc1ccc(NC(=O)Cn2c(O)c(N=NC(=O)c3cc4ccccc4cc3O)c3ccccc32)cc1 the results were ELG1 genotox -3%, Rab9 prom act -8%, FLuc counter inconclusive, NPC1 promoter act 1%, Luc counter -1% and SMN2 splice enh -44%.
Screening Cc1cccc(NC(=O)CCNC(=O)c2ccc(Br)cc2)c1 returned ELG1 genotox inconclusive, Rab9 prom act inconclusive, FLuc counter 13µM* and NPC1 promoter act 27%.
Clc1ccc(OCCCCSc2ncccn2)cc1 was read as ELG1 genotox -2%, Rab9 prom act 7%, FLuc counter inconclusive, NPC1 promoter act -3%, Luc counter 1% and SMN2 splice enh -17%.
Screening O=C(Nc1cccc(F)c1)c1ccc(CSc2ccccc2)o1 returned ELG1 genotox 19%, Rab9 prom act 21%, FLuc counter 19µM*, NPC1 promoter act 23%, Luc counter -5% and SMN2 splice enh inconclusive.
O=c1c2cc(-c3ccccc3)sc2ncn1-n1cccc1 was read as ELG1 genotox inconclusive, Rab9 prom act 1.8µM*, FLuc counter -18%, NPC1 promoter act 1.8µM*, Luc counter -7% and SMN2 splice enh inconclusive.
Screening COc1cccc(NC(=O)c2ccc(CN3CCOCC3)cc2)c1 returned ELG1 genotox 8%, Rab9 prom act 3.2µM*, FLuc counter 11µM*, NPC1 promoter act 4µM*, Luc counter -5% and SMN2 splice enh inconclusive.
For O=C1c2cccc3cccc(c23)C(=O)N1OS(=O)(=O)c1ccccc1 the results were ELG1 genotox 11%, Rab9 prom act -3%, FLuc counter 19µM*, NPC1 promoter act 1%, Luc counter -2% and SMN2 splice enh 4%.

Screening data from PubChem.
